Screening results deposited in PubChem by National Center for Advancing Translational Sciences (NCATS).
A selection: hits, their analogues and other compounds. The true share with any hit is near 3.6%.
HepG2 viability: qHTS for Inhibitors of TGF-b: Cytotox Counterscreen | HepG2 CAGA-GFP viability, ATP luminescence, 18 h | Potency, µM (top dose mostly 46.1 µM), for inactives: top-dose activity change, negative = cytotoxicity, usual class: cytotoxic | 410,000 tested, 0.76% active
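HepG2 CAGA-GFP cells (1000/well, DMEM with 1% FBS) received compound, then TGF-beta at 500 pg/mL final, and were incubated 18 hours at 37 degrees C. Viability was read by CellTiter-Glo luminescence. Media-only wells were set as complete cell-killing and DMSO as no toxicity.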
Nrf2 activator: qHTS of Nrf2 Activators | AREc32 ARE-luciferase reporter (MCF7-derived line), luminescence, 24 h | Potency, µM (series often up to 46.1 µM), without a hit: top-dose activation, hits mostly activators | 410,000 tested, 0.31% active | AID 624171, 2012; also: % of control where 0% means no effect; nearly all actives have a fitted effect of over 65% in size
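ARE-driven firefly luciferase activity in AREc32 cells measured after a 24 hr compound exposure at 37 deg C, using Steady-Glo reagent and a 30 min room-temperature hold.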
Nrf2 block: Nrf2 qHTS screen for inhibitors. 360,000 tested, 2.1% active. Potency, µM (highest dose often 46 µM), inactives show at the highest dose activity change, negative = inhibition, actives largely listed as inhibitors. A549 ARE-Fluc reporter, luciferase luminescence, 18-24 h. AID 504444, 2011; also: % is scaled to controls: 0 for no effect and ±100 for the full control effect; nearly all actives have a fitted effect of over 60% in size
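In this cell-based qHTS, ARE-driven firefly luciferase in A549 cells reports Nrf2 activity; the luminescent signal after BugLite lysis is the measured value, with a prior CellTiter-Fluor read for cell health.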
TGFb SMAD3 inh: qHTS for Inhibitors of TGF-b. HepG2 CAGA-GFP TGF-b/SMAD3 reporter, GFP fluorescence, 18 h; TGF-beta stimulated, 500 pg/mL final. Potency, µM (doses to about 46.1 µM), without a hit: top-dose activity, negative = inhibition, most hits filed as inhibitors. 410,000 tested, 1.2% active. AID 588855, 2011; also: % is scaled to controls: 0 for no effect and ±100 for the full control effect; nearly all actives have a fitted effect of over 65% in size
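HEPG2 CAGA-GFP cells (1000/well, DMEM with 1% FBS) were pre-incubated 2 h at 37 degrees C, given compound by pin tool, then stimulated with TGF-beta at 500 pg/mL final for 18 h before per-cell GFP fluorescence imaging.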
A549 viability: Nrf2 qHTS screen for inhibitors: counterscreen for cytotoxicity; A549 ARE-Fluc cells, CellTiter-Fluor viability, 18-24 h; Potency, µM (top dose mostly 46 µM), inactives show top-dose activity change, negative = cytotoxicity, usual class: inhibitors; 390,000 tested, 0.16% active; AID 504648, 2011; also: % is scaled to controls: 0 for no effect and ±100 for the full control effect
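A549 ARE_Fluc cells in 5% FBS OPTI-MEM were exposed to compounds in concentration-response for 18-24 h at 37 deg C. Viability was read by CellTiter-Fluor fluorescence (Ex 405/Em 525) after 30 min, before the luciferase read.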
An asterisk follows results filed as active; ? = inconclusive; / = not tested or not shown; [ ] = dose if it differs, or a comment. Calls follow the shape of the dose curve; as a rule, active = well fitted curve in the direction sought with a large enough effect; inconclusive = small, poorly fitted or top-dose-only effect, or another doubt; inactive = no such curve, though single readings can be large; an effect the other way counts as inactive or inconclusive. Potency is read from the fitted curve at half-maximal effect.

SMILES	HepG2 viability	Nrf2 activator	Nrf2 block	TGFb SMAD3 inh	A549 viability
COC(=O)c1c(N)n(CCCN2CCOCC2)c2nc3ccccc3nc12	-2%	3%	-24%	0%	17%
CCOc1ccccc1NS(=O)(=O)c1ccc(-c2cnc(C3CC3)o2)cc1	-31%	3%	?	4.5µM*	-7%
c1ccc2nc(-c3nccs3)ccc2c1	-9%	3%	?	-14%	3%
Cc1ccc(F)c(C2C3C=CCC(c4ccccc4)C3C(=O)N2Cc2ccccc2)c1 (configuration not stated)	-60%	/	?	13µM*	-11%
Cc1cc(NC(=O)CSc2nc(C(C)C)nc3sc(C)c(C)c23)no1	1%	-1%	15µM*	1%	?
Cc1oc(-c2cccc(Cl)c2)nc1CSCC(=O)NCc1ccccc1Cl	-6%	-1%	23µM*	?	?
Cc1cccc2sc(NC(=O)C3c4ccccc4Oc4ccccc43)nc12	-18%	0%	21µM*	-22%	-11%
COc1ccc(C2CC(c3cccc(F)c3)=NN2c2ccc(S(N)(=O)=O)cc2)cc1 (configuration not stated)	-98%	0%	?	11µM*	-3%
Cc1ccc(-c2nc(SCCOc3ccccc3C)n3[nH]c(=O)cc3n2)cc1	-51%	15%	?	11µM*	3%
Fc1ccccc1NC(=S)Nc1ccc(Br)cc1	-9%	0%	23µM*	-25%	?
CCCc1cnc(Nc2nc(C(N)Cc3ccc(OC)cc3)cs2)nc1 (configuration not stated)	11µM*	-3%	/	?	/
COc1ccccc1-c1nc(-c2ccc(Br)cc2)no1	-29%	?	?	10%	12%
Cc1ccc2c(=O)cc(C(=O)Nc3c(C)cccc3C)oc2c1	-9%	-1%	-7%	-17%	-9%
O=C(CC(c1ccccc1)c1cc(Br)ccc1O)NCC1(c2ccccc2)CCCC1 (configuration not stated)	-99%	-3%	?	18µM*	?
Cc1cccc(NS(=O)(=O)c2ccc(NC(=O)CN(c3cc([N+](=O)[O-])ccc3C)S(C)(=O)=O)cc2)c1	-2%	3%	18µM*	16µM*	?
COc1ccc(C(=O)Nc2nc(-c3ccc([N+](=O)[O-])cc3)c(-c3ccccc3)s2)cc1	-2%	0%	13µM*	4%	-29%
CCC1(CC)NC(=O)N(CC(=O)OCC(=O)c2ccccc2OC)C1=O	-6%	0%	-11%	-12%	-3%
O=C(NCc1ccccc1)c1nc[nH]c1C(=O)NCc1ccccc1	-11%	0%	-13%	-2%	2%
Cc1nnc(SCC(=O)N2c3ccccc3C(C)(c3ccccc3)CC2(C)C)s1 (configuration not stated)	5%	4%	23µM*	?	?
CC1(c2ccccc2)O[C@@H]2C[C@H]3[C@@H]4CCC5=CC(=O)C=C[C@]5(C)[C@@]4(F)[C@@H](O)C[C@]3(C)[C@]2(C(=O)CO)O1 (some centres not stated)	-30%	3%	0.026µM*	0%	-5%
Cc1cc(NC(=O)CSc2nc3cc4c(cc3c(=O)n2CCc2ccccc2)OCO4)no1	3%	-1%	27%	-12%	-3%
COc1ccc(Cl)cc1NC(=O)Nc1cccc([N+](=O)[O-])c1C	-2%	0%	13µM*	?	-18%
CC(OC(=O)Cn1cnc2ccccc2c1=O)C(=O)N(C)c1ccccc1 (configuration not stated)	16%	0%	0%	17%	-1%
OC(c1ccccc1)(c1nc(-c2cc3ccccc3o2)cs1)C(F)(F)F (configuration not stated)	-104%	0%	/	?	/
CCNc1nc(NC(C)C)nc(N(C#N)CCOc2ccc(Cl)cc2Cl)n1	-42%	4%	9.2µM*	?	/
SMILES	HepG2 viability	Nrf2 activator	Nrf2 block	TGFb SMAD3 inh	A549 viability
O=C(CSc1n[nH]c(-c2ccccc2)n1)Nc1ccc(Br)cn1	-18%	4%	?	-27%	-12%
O=[N+]([O-])c1ccc(/C=N/Nc2ncccc2[N+](=O)[O-])s1	5µM*	?	?	-17%	-14%
CC(C)(C)C(=O)N1CCN(c2nc3ccc(Cl)cc3s2)CC1	3%	3%	?	0%	-4%
O=C(c1ccc(OC2CCN(CCc3ccccc3)CC2)cc1)N1CCCC(CO)C1 (configuration not stated)	9%	-1%	19%	7%	0%
Cc1cc(=O)oc2cc(OCC(=O)OC(C)C(=O)Nc3ccc(S(N)(=O)=O)cc3)ccc12 (configuration not stated)	-10%	5%	-14%	4%	-3%
CCn1c(O)c(/C=C2\C=NN=C2c2ccc(C)cc2)sc1=S	-6%	0%	7%	-8%	0%
Brc1ccc(-c2csc(/N=C/N3CCOCC3)n2)cc1	-46%	6%	?	-13%	-17%
COc1cccc(Nc2sc(C(=O)c3ccc(F)cc3)c(N)c2C(=O)NCc2ccc(C)cc2)c1	-46%	0%	/	14µM*	?
Cc1ccc(-c2ccc(C3C(C#N)=C(N)Oc4n[nH]c(C)c43)o2)cc1 (configuration not stated)	16µM*	?	-4%	?	/
CC12C=CC(=O)C=C1C(F)CC1C3CCC(O)(C(=O)CO)C3(C)CC(O)C12F (configuration not stated)	-7%	-1%	0.0052µM*	?	-3%
Cc1cccc(NC(=O)c2cccc(S(=O)(=O)N(C)c3ccccc3)c2)n1	-6%	10%	15µM*	?	?
CC(=O)N1c2ccc(S(=O)(=O)Nc3ccc(C)c(Cl)c3)cc2CC1C (configuration not stated)	-13%	6%	?	-26%	9%
Cc1cccc(C2=NN(c3ccccc3)[C@H](CO)[C@H]2c2ccc(Cl)cc2)c1	-110%	-1%	-19%	?	0%
O=C(C[n+]1ccccc1)N/N=C/c1cc(Br)ccc1F	7%	0%	-1%	?	5%
COc1ccc(-c2nc3ccccc3o2)cc1NC(=O)C(C)Oc1ccc(Cl)cc1Cl (configuration not stated)	3%	-1%	20%	-2%	5%
COc1ccc(C(=O)NNC(=O)c2ccc(S(=O)(=O)N3CC(C)OC(C)C3)cc2)cc1 (configuration not stated)	-1%	3%	-3%	-9%	8%
CC1(C)CC(NC(=O)C2CCN(S(=O)(=O)c3cccc(C(F)(F)F)c3)CC2)CC(C)(C)N1	-23%	0%	5%	0%	2%
CCCOc1nc2c(c(=O)n(C)c(=O)n2C)n1Cc1cccc2ccccc12	6%	0%	18µM*	-6%	-11%
CCOC(=O)c1c(NC(=O)c2cccs2)sc2c1CC(C)(C)OC2	0.1µM*	5%	/	-22%	9%
